# Bioassay records (PubChem BioAssay)
# This is a sample that favours compounds with a hit; in the whole collection about 19% have one here.
# TDP1 block = qHTS Assay for Inhibitors of Tyrosyl-DNA Phosphodiesterase (TDP1) | recombinant TDP1, AlphaScreen DNA substrate cleavage | Potency, µM (doses to about 130 µM), without a hit: top-dose activity change, negative = inhibition, most hits filed as inhibitors | AID 485290, 2010 | 0.28% of 350,000 active; also: potency is read from the fitted curve at half-maximal effect; nearly all actives have a fitted effect of over 40% in size
# Target sequence (Q9NUW8 whole entry, looked up): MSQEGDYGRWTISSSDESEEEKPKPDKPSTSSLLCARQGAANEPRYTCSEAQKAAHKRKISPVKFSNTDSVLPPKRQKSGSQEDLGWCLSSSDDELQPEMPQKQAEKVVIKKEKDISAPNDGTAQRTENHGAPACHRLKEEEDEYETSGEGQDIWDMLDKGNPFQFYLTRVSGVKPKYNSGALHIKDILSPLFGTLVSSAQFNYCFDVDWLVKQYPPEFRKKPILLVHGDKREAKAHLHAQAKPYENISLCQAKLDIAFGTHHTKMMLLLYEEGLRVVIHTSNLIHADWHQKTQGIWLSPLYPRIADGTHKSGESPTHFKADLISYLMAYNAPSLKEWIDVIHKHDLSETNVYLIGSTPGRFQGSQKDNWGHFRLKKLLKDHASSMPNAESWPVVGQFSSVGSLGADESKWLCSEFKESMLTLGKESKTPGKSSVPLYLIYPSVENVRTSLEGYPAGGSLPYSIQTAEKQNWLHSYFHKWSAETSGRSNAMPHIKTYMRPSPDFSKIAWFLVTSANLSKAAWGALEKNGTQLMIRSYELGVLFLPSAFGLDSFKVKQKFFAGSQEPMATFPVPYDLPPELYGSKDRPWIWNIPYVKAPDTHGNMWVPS
#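 Here, a 5' biotin and 3' phosphotyrosine-FITC DNA oligonucleotide reports Tdp1 activity: intact substrate bridges AlphaScreen beads, while cleavage leaves a 3' phosphate and drops signal. All incubations at room temperature.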
# ELG1 DNA repair = qHTS screen for small molecules that inhibit ELG1-dependent DNA repair in human embryonic kidney (HEK293T) cells expressing luciferase-tagged ELG1. HEK293T ELG1-luciferase reporter, luminescence, 16 h; DNA damage induced by 5-fluorouridine. Potency, µM (doses to about 46.1 µM), for inactives: at the highest dose activity change, negative = inhibition, usual class: inhibitors. 2.3% of 330,000 active; also: potency is read from the fitted curve at half-maximal effect; nearly all actives have a fitted effect of over 55% in size
#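 Luminescence from the luciferase reporter, measured 30 min after ONE-Glo reagent at room temperature, was the read-out. Beforehand, 2,000 cells per well were exposed for 16 hr at 37 °C to 5-fluorouridine together with compound or vehicle.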
# TDP1 cell noCPT = qHTS for Inhibitors of human tyrosyl-DNA phosphodiesterase 1 (TDP1): qHTS in cells in absence of CPT. DT40 Tdp1-/- hTDP1 cells, no CPT, ATP luminescence, 48 h. Potency, µM (series often up to 46.2 µM), for inactives: top-dose activity change, negative = growth inhibition, usual class: inhibitors. 15% of 420,000 active. AID 686978, 2013; also: potency is read from the fitted curve at half-maximal effect; nearly all actives have a fitted effect of over 55% in size
#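 DT40 Tdp1-/-;hTDP1 cells, no CPT (DMSO vehicle only), 400 cells/well; compounds pin-transferred; ≥48 hr, 37 °C; CellTiter-Glo 30 min RT dark, luminescence read.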
# IL-1B inflam inh = qHTS for Inhibitors of Inflammasome Signaling: IL-1-beta AlphaLISA Primary Screen; THP-1 LPS/ATP IL-1B secretion, AlphaLISA, 16 h; hits give low values; activity change, % at 57.5 µM; 4.7% of 360,000 active; in the data active = activity change below about -50%; inconclusive = mostly about -30% to -49%
#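 THP-1 cells pretreated 1 hr with compounds (up to 57.5 uM final), then stimulated with LPS (250 ng/mL final) plus ATP (1.25 mM final); secreted IL-1B measured by AlphaLISA after 16 hr, decreased signal indicating inhibition.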
# DT40 TDP1 CPT = qHTS for Inhibitors of human tyrosyl-DNA phosphodiesterase 1 (TDP1): qHTS in cells in presence of CPT | chicken DT40 Tdp1-/-;hTDP1 cells + 20 nM CPT, ATP luminescence, 48 h | 12% of 420,000 active | AID 686979, 2013 | Potency, µM (top dose mostly 46.2 µM), for the others: top-dose activity change, negative = growth inhibition, hits mostly inhibitors; also: potency is read from the fitted curve at half-maximal effect; nearly all actives have a fitted effect of over 55% in size
#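 Cell growth measured by CellTiter-Glo luminescence after a minimum 48 h, 37 C compound exposure with 20 nM CPT in Tdp1-knockout DT40 cells stably expressing hTDP1, seeded 400/well; qHTS titration format.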
# Giardia killer = Small Molecules that selectively kill Giardia lamblia: qHTS | Giardia lamblia trophozoite viability | activity change, % at 7.66 µM, hits read low | 0.15% of 340,000 active; in the data active = activity change below about -80%; inconclusive = between about -30% and that limit;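 also: parasites exposed to compound for two days anaerobically before the ATP read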
#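 ATP-content bioluminescence gauges trophozoite survival. Cells (100/well) receive compound and incubate anaerobically for 48 hrs at 37 deg C; detection reagent follows for 15-30 min at room temperature.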
# * hit, by the source's call; ? = inconclusive; . = not tested or not shown; ! = not confirmed by another sample; [ ] = dose if it differs, or a comment. Unless noted, calls follow the shape of the dose curve; as a rule, active = well fitted curve in the direction sought with a large enough effect; inconclusive = small, poorly fitted or top-dose-only effect, or another doubt; inactive = no such curve, though single readings can be large; an effect the other way counts as inactive or inconclusive. % is scaled to controls: 0 for no effect and ±100 for the full control effect.
SMILES,TDP1 block,ELG1 DNA repair,TDP1 cell noCPT,IL-1B inflam inh,DT40 TDP1 CPT,Giardia killer
CCN(CC)C(=O)CSc1nc(COc2ccccc2)nc2ccccc12,.,23µM*,?,0,-40%,-9
Cc1cc(Cl)ccc1C(O)c1ncc(-c2ccc(F)cc2)[nH]1 (stereo not given),.,.,?,-14,?,.
S=C(N=Nc1ccccc1)NNc1ccccc1,11%,?,?,-7,3.7µM*,-18
COc1ccccc1Oc1nc(-c2ccccc2)cc(C)c1S(C)(=O)=O,1%,-22%,18µM*,-5,?,6
CCN(CC)C(=O)Cn1cc(S(=O)(=O)CC(=O)Nc2ccccc2C)c2ccccc21,.,.,3%,4,-26%,-16
COCCNC(=O)c1cc(-c2ccccc2)n(CC2CC(c3ccc(OC)cc3)=NO2)n1 (stereo not given),0%,?,?,-17,?,1
Cc1ccccc1Oc1ccc2c(c1)[C@@H]1C[C@H](N(C)C(=O)NC3CCCCC3)[C@H]([C@H](C)O)C(=O)N1CC2,.,.,?,-20,?,1
Cc1cccc(N2NC(=O)/C(=C/c3ccc(-c4ccc(Cl)c(C(=O)O)c4)o3)C2=O)c1,11µM*,18%,0%,1,21%,7
CCOc1ccc(CNS(=O)(=O)c2cc(-c3cc(C)no3)ccc2C)cc1OC,0%,.,?,.,-13%,.
Cc1ccc(C)c(CN2C(=O)c3ccccc3S(=O)c3ccc(C(=O)N4CCN(c5ccccc5F)CC4)cc32)c1 (stereo not given),8%,.,1.8µM*,.,5.8µM*,.
CC(C)(C)C1CCc2c(sc(N)c2C(N)=O)C1 (stereo not given),4%,?,18µM*,-64*,23µM*,-20
CCCCCCN1C=C/C(=C\C=C(C#N)C#N)c2ccccc21,3%,?,23µM*,20,?,-29
C[C@@H](CN1CCC(Cc2ccccc2)CC1)[C@@H](O)c1ccc(O)cc1,10%[56.1 µM],-11%,7.3µM*!,-21,23µM*,8
COc1cc(C(=O)Nc2ccccc2N2CCCCC2)cc(OC)c1OC,.,21µM*,21µM*,-20,?,2
Cc1ccccc1OCc1nnc(SCc2cc(=O)[nH]c3ccccc23)n1-c1ccccc1,5%,-20%,?,?,?,10
C(=N\c1nc2ccccc2n1Cc1ccccc1)/c1cccs1,4%,?,?,-68*,?,-8
CC(=O)NC(c1ccc(C)cc1)c1cc(Cl)c2cccnc2c1O (stereo not given),.,?,4.1µM*,42,5.2µM*,1
Brc1ccc(-c2nc3ccccc3s2)s1,-4%,?,-29%,0,-13%,11
OC1c2ccccc2N=C2CCCN21 (stereo not given),13%,.,.,.,.,.
O=C(/C=C/c1ccccc1)NC(=S)NNC(=O)c1ccco1,10%,?,21µM*,63,?,16
Cc1ccccc1NC(=O)Cn1nnc2sc3c(c2c1=O)CC(C)(C)OC3,-3%,0%,-19%,9,-28%,-2
Cc1ccsc1C(=O)C1CCCN(Cc2cc(F)ccc2-n2cccn2)C1 (stereo not given),0%,?,12µM*,-19,9.2µM*,20
COc1cccc(C2CC(c3ccccc3Cl)Nc3ncnn32)c1 (stereo not given),.,.,?,?,26µM*,-8
CCCN(CCC)CCNC(=O)C1CCCN(S(=O)(=O)c2cccc3nsnc23)C1 (stereo not given),-2%,.,-11%,.,10%,.
